# In PubChem BioAssay (NCI):
# Several values for one entry are separate records, joined by “and”; a condition that tells them apart may be missing. Identical values can stand only once. This is part of a sample that, as a whole, favours compounds with a hit. Of some 83,000 tested, about 20% had one in any assay.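 Testing used 96-well plates and a 48-hour single-concentration exposure. Example: -40 means 40% of the starting cells died.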 Unmarked numbers belong to inactive results. Activity calls are given as the source filed them. How the source made its calls: active means growth percent below 10; inactive means the rest.
# System: MDA-MB-468 breast
# Test: NCI-60 one-dose screen, 48 h (100 = growth as untreated, 0 = no growth, -100 = all killed)
# Conditions: 10 µM unless noted
row,SMILES,growth
1,CCCCC1COc2cccc3c2N1C=C/C3=C\C(=O)N(C)c1cccc(Cl)c1 (stereo not given),84.4%
2,Cc1cnc(N)nc1OCCNC(=O)c1cccc(-c2ccc(S(=O)(=O)Nc3ccc4c(c3)N(C(=O)C3CC3)CCC4)cc2)c1,36.8%
3,CCOC(=O)C1C(=O)C(=O)N(C(C)C)C1C(=O)OCC (stereo not given),98.4%
4,N#C/C(=C\c1ccccc1Cl)c1cc2ccccc2[nH]1,58.1%
5,FC1(F)CCN(Cc2c[nH]c3cc(Cl)ccc23)C[C@H]1CCc1ccccc1,9.33% (active)
6,O=C1CSC2=NCCN12,105% and 100%
7,COc1ccc(/C(C)=C(\c2ccc(Cl)cc2)c2ccc(OCCN3CCCCC3)cc2)cc1,55.5%
8,O=C(OCc1ccc2c(Cl)cc(Cl)c(O)c2n1)N1CCN(C(=O)c2cc3ccccc3[nH]2)CC1,10.3%
9,Nc1ncnc2c1ncn2C1(CO)OCC(O)C(O)C1O (stereo not given),108%
10,COc1ccc(-c2cc(-c3ccc(OC)c(OC)c3)nc(SCCCCCC(=O)NO)n2)cc1,54.8%
11,O=C(O)/C(=C/c1ccc(O)cc1)c1ccccc1,96.9%
12,Cc1csc2ccc(Cl)cc12,96.8%
13,Oc1ccc(-c2nnc(SCc3ccc(O)c4ncccc34)o2)cc1,10.8%
14,Nc1ccc(CC[C@H]2CCC/C=C/[C@@H]3C[C@H](O)C[C@H]3[C@H](O)/C=C/C(=O)O2)cc1,-27.3% (active)
15,OCc1cnccc1NC12CC3CC(CC(C3)C1)C2,99.2%
16,N=C(N)N1CCc2ccccc2C1,41% and 107%
17,CCOC(=O)C(CSC(c1ccccc1)(c1ccccc1)c1ccccc1)NC(=O)C(CSC(c1ccccc1)(c1ccccc1)c1ccccc1)NC(c1ccccc1)(c1ccccc1)c1ccccc1 (stereo not given),101%
18,Cn1ccnc1C(=O)/C=C/c1ccc(C(=O)Nc2ccc(NC(=O)CCNC(=O)c3csc(Br)n3)cc2)cc1,48.4%
19,CCN1CCN(C(=O)[C@]23CCC(C)(C)C[C@@H]2C2=CC[C@@H]4[C@@]5(C)C/C(=C/c6cccnc6)C(=O)C(C)(C)[C@@H]5CC[C@@]4(C)[C@]2(C)CC3)CC1,-6.42% (active)
20,O=C1NC(=O)C(CSc2ccccc2)(c2ccccc2)N1 (stereo not given),105%

row,SMILES,growth
1,O=C1/C(=C/c2ccc(O)cc2)COc2ccc(-c3ccccc3)cc21,65%
2,C=C(C)[C@@H]1CC[C@]2(C(=O)NNC(=O)c3cccnc3)CC[C@]3(C)[C@H](CC[C@@H]4[C@@]5(C)CCCNC(C)(C)[C@@H]5CC[C@]43C)[C@@H]12,79.8%
3,C=COCCCCCCCCCCCCCCCCCC,103%
4,c1ccc(Sc2ncnc3ccccc23)cc1,50.3%
5,CCCCCCCCCCCCC1CCC(=O)O1 (stereo not given),105%
6,N#C/C(=C\c1ccc(Br)cc1)n1nnc2cc(F)c(F)cc21,-6.6% (active)
7,Cc1c(C(=O)O)c(=O)n(-c2ccccc2)n1C,127%
8,O=C(O)C1CCCCN1c1nc(Cl)nc(Cl)n1 (stereo not given),102%
9,O=C(/C=C/c1ccco1)Nc1ncc(Cc2ccc(F)cc2)s1,21.5%
10,O=c1[nH]c(=S)[nH]c(O)c1/C=C1\C=Nc2ccccc21,103%
11,CC1O[C@@H]2C[C@@](O)([C@H]1O)n1c3ccccc3c3c4c(c5c6ccccc6n2c5c31)C(=O)NC4=O (stereo not given in full),3.51% (active)
12,O=C(Nc1cc(C(F)(F)F)cc(C(F)(F)F)c1)Nc1ccc2oc(=O)ccc2c1,-5.53% (active)
13,COc1cc2ncnc(-n3ncc4cc(NC(=O)Nc5ccc(Cl)c(Cl)c5)ccc43)c2cc1OC,-70.5% (active)
14,COc1ccc2c(c1)C=CC(C#N)N2C(=O)c1ccccc1 (stereo not given),13.1%
15,COc1ccc(CNC(=O)C(O)C(Cc2ccccc2)NC(=O)c2[nH]c3ccccc3c(=O)c2C)cc1OC (stereo not given),102%
16,Fc1ccc2[nH]cc(-c3nc(-c4c[nH]c5ccncc45)cs3)c2c1,-65.6% (active)
17,O=NN(Cc1cccnc1)C(=O)NC1CCCCC1,104%
18,O=C(CCCCCCN1CC(=O)N2[C@@H](c3cc(F)cc(F)c3)c3[nH]c4ccccc4c3C[C@H]2C1=O)NO,50.4%
19,O=c1ccn(C2OC(F)(CO)C(O)C2F)c(=O)[nH]1 (stereo not given),126%
20,CCNCCNc1cc(-c2ccc(C(F)(F)F)cc2)c(C#N)c2nc3ccccc3n12,-73.6% (active)
